From PubChem BioAssay (NCATS)
Results filed as inconclusive are left out. Calls of active or inactive are those of the source. Calls follow the shape of the dose curve; as a rule, active = well fitted cell-killing curve with a large enough effect; inconclusive = small, poorly fitted or top-dose-only effect, or effect the other way; inactive = flat fitted curve, though single readings scatter.

How the values were obtained:
Experiment in all cases: Primary qHTS to identify gynecologic anti-cancer compounds using libraries of approved drugs and bioactive compounds (AID 1345084); also: nearly all actives have a fitted effect of over 55% in size
CASKI = conditions: Gynecologic cancer cell panel viability, ATPlite luminescence, 48 h; series mostly up to 57.5 µM
In short: (§1)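 Cytotoxicity screen measuring ATP content by luciferase luminescence. Each compound is applied at five concentrations for 48 h at 37 C with 5% CO2.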

Es-2 = conditions: Gynecologic cancer cell panel viability, ATPlite luminescence, 48 h; series mostly up to 57.5 µM
In short: as §1

HeLa = conditions: Gynecologic cancer cell panel viability, ATPlite luminescence, 48 h; series mostly up to 57.5 µM
In short: as §1

Hek293T = conditions: Gynecologic cancer cell panel viability, ATPlite luminescence, 48 h, control line for the selectivity index; series mostly up to 57.5 µM
In short: as §1

JEG-3 = conditions: Gynecologic cancer cell panel viability, ATPlite luminescence, 48 h; series mostly up to 57.5 µM
In short: as §1

OV90 = conditions: Gynecologic cancer cell panel viability, ATPlite luminescence, 48 h; series mostly up to 57.5 µM
In short: as §1

PA-1 = conditions: Gynecologic cancer cell panel viability, ATPlite luminescence, 48 h; series mostly up to 57.5 µM
In short: as §1

SKOV3 = conditions: Gynecologic cancer cell panel viability, ATPlite luminescence, 48 h; series mostly up to 57.5 µM
In short: as §1

Tov-21-G = conditions: Gynecologic cancer cell panel viability, ATPlite luminescence, 48 h; series mostly up to 57.5 µM
In short: as §1

Tov112D = conditions: Gynecologic cancer cell panel viability, ATPlite luminescence, 48 h; series mostly up to 57.5 µM
In short: as §1

Measured: Potency

CCCCC(CC)COC(=O)/C=C/c1ccc(OC)cc1 (configuration not stated)
inactive: all assays above

C=C[C@H]1CN2CC[C@H]1C[C@@H]2[C@@H](O)c1ccnc2ccc(OC)cc12
inactive: all assays above

Cc1cccc(C)c1NC(=O)c1ccccc1C(=O)O
inactive: all assays above

NCCNc1cccc2ccccc12
inactive: all assays above

CCC(C(=O)OCCOCCN(CC)CC)c1ccccc1 (configuration not stated)
inactive: all assays above

C/C=C/c1ccc(O)c(OC)c1
inactive: all assays above

O=C(O)C1(C(=O)O)CCC1.[NH2-].[NH2-].[Pt+2]
inactive: all assays above

CCCCN1C[C@H](O)[C@@H](O)[C@H](O)[C@H]1CO
inactive: all assays above

CCN(CC)CCNC(=O)COc1ccc(OC)cc1
inactive: all assays above

COc1ccc(-c2cc(C(F)F)nn2-c2ccc(S(N)(=O)=O)cc2)cc1F
inactive: all assays above

Cc1cc(NS(=O)(=O)c2ccc(N)cc2)nc(C)n1
inactive: all assays above

CCCCCCCCCCCCCCCCO
inactive: all assays above

Clc1cccc(C(c2ccc3nc[nH]c3c2)n2ccnc2)c1 (configuration not stated)
inactive: all assays above

C/C=C/C=N/NC(=O)c1ccncc1
inactive: all assays above

COc1cc(C(=O)N2CCCCCCC2)cc(OC)c1OC
inactive: all assays above

Cc1c[nH]c2ccccc12
inactive: all assays above

CC(C)[N+](C)(C)CC(O)COc1cccc2ccccc12 (configuration not stated)
inactive: all assays above

CN1CCN(c2cc3c(cc2F)c(=O)c(C(=O)O)cn3-c2ccc(F)cc2)CC1
inactive: all assays above

NC1CCN(c2nc3c(cc2F)c(=O)c(C(=O)O)cn3-c2ccc(F)cc2F)C1 (configuration not stated)
inactive: all assays above

CCc1cc(Cl)c(OC)c(C(=O)NC[C@@H]2CCCN2CC)c1O
inactive: all assays above

NC(=S)N/N=C/c1cccnc1
inactive: all assays above

CCCN(CCC)S(=O)(=O)c1ccc(C(=O)O)cc1
inactive: all assays above

CC(=O)Nc1ccc(OCC(O)CNC(C)C)cc1 (configuration not stated)
inactive: all assays above

CC(=O)OCC1=C(C(=O)O)N2C(=O)[C@@H](NC(=O)CSc3ccncc3)[C@H]2SC1
inactive: all assays above

CC(=O)Nc1ccc(CC(=O)O)cc1
inactive: all assays above

Cc1cccc(C)c1NC(=O)CN1CCCCCC1
not listed: SKOV3
inactive: all other assays above

Cc1ccccc1OCC(O)CO (configuration not stated)
inactive: all assays above

CC(C)[C@@H]1CC[C@@H](C)CC1=O
inactive: all assays above

CN1CCN(c2c(F)cc3c(=O)c(C(=O)O)cn4c3c2SCC4)CC1
inactive: all assays above

CO[C@H]1C=CO[C@@]2(C)Oc3c(C)c(O)c4c(O)c(c(/C=N/N5CCN(C)CC5)c(O)c4c3C2=O)NC(=O)/C(C)=C\C=C[C@H](C)[C@H](O)[C@@H](C)[C@@H](O)[C@@H](C)[C@H](OC(C)=O)[C@@H]1C
inactive: all assays above

Nc1ccc(C(=O)NCC(=O)O)cc1
not listed: SKOV3
inactive: all other assays above

Cc1ncc(CO)c(C=O)c1O
inactive: all assays above

COC(=O)C(c1ccccc1Cl)N1CCc2sccc2C1 (configuration not stated)
inactive: all assays above

CCCCNC(=O)NS(=O)(=O)c1ccc(N)cc1
not listed: SKOV3
inactive: all other assays above

CC(=O)NO
inactive: all assays above
